# The campaign covered roughly 39,000 compounds. About 1,500 (3.8%) were called active. The list comes from a sample in which actives are over-represented; it also holds similar structures and randomly drawn compounds.
# Tested on: HSkMC (human skeletal muscle cells)
# Assay: cytotoxicity call (relative viability < 0.9)
# Settings: 10 µM
row,SMILES,cytotoxicity call
1,COc1ccc(NC(=O)N2C[C@H](O)COC[C@H]3O[C@H](CC(=O)NC4Cc5ccccc5C4)CC[C@@H]32)cc1,inactive
2,O=C(O)CN1Cc2ccccc2C1=O,inactive
3,C[C@@H]1CN([C@@H](C)CO)C(=O)c2cccc(NC(=O)c3ccc(-c4nccs4)cc3)c2O[C@@H]1CN(C)C(=O)Nc1ccc(C(F)(F)F)cc1,inactive
4,Cl.Cl.O=C1c2c(O)ccc(O)c2C(=O)c2c(NCCNCCO)ccc(NCCNCCO)c21,active
5,COC(=O)C[C@H]1CC[C@H](N)[C@@H](CO)O1,inactive
6,C[C@@H]1CCCCO[C@H](CN(C)C(=O)Nc2cccc3ccccc23)[C@H](C)CN([C@@H](C)CO)C(=O)c2cc(NS(=O)(=O)c3ccc(F)cc3)ccc2O1,inactive
7,O=C(/C=C/c1ccc(O)c(O)c1)O[C@@H]1C[C@](OC(=O)/C=C/c2ccc(O)c(O)c2)(C(=O)O)C[C@@H](OC(=O)/C=C/c2ccc(O)c(O)c2)[C@H]1O,inactive
8,CC(C)NC(=O)N1Cc2cc(C(=O)NC3Cc4ccccc4C3)nc(-c3cccc(-c4cccnc4)c3)c2[C@H]1CCO,active
9,C[C@H](CO)N1C[C@H](C)[C@@H](CN(C)C(=O)Nc2ccc3c(c2)OCO3)Oc2ccc(NS(C)(=O)=O)cc2CC1=O,inactive
10,NC(CC(=O)N1CCn2c(nnc2C(F)(F)F)C1)Cc1cc(F)c(F)cc1F.O.O=P(O)(O)O (centres undefined),inactive
11,Cc1ccc(S(=O)(=O)N(C)C[C@@H]2Oc3cc(Br)ccc3S(=O)(=O)N([C@@H](C)CO)C[C@@H]2C)cc1,inactive
12,CN1CCN(C(=O)[C@@H]2[C@@H](CO)[C@@H]3Cn4c(cccc4=O)[C@H]2N3S(=O)(=O)c2ccccc2F)CC1,inactive
13,COc1ccccc1C#Cc1ccc2c(c1)O[C@H](CN(C)Cc1cncnc1)[C@@H](C)CN([C@@H](C)CO)S2(=O)=O,inactive
14,COc1ccc(NC(=O)N(C)C[C@H]2OCCCC[C@@H](C)Oc3ccc(NC(=O)Nc4ccc(C(F)(F)F)cc4)cc3C(=O)N([C@@H](C)CO)C[C@H]2C)cc1,inactive
15,CCS(=O)(=O)Nc1ccc2c(c1)C(=O)N(C)[C@@H]1CC[C@H](CC(=O)NCCCN3CCOCC3)O[C@H]1CO2,inactive
16,COC(=O)C[C@](O)(CCCC(C)(C)O)C(=O)O[C@@H]1C(OC)=C[C@]23CCCN2CCc2cc4c(cc2[C@H]13)OCO4,active
17,C[C@@H]1CN([C@H](C)CO)C(=O)c2cccc(NC(=O)c3ccc(-c4nccs4)cc3)c2O[C@@H]1CN(C)Cc1ccc2c(c1)OCO2,inactive
18,CN1CCN(C(=O)[C@H]2[C@H](CO)[C@H]3Cn4c(ccc(C5=CCCC5)c4=O)[C@@H]2N3S(C)(=O)=O)CC1,inactive
19,C[C@@H]1CCCCO[C@H](CN(C)S(=O)(=O)c2cccs2)[C@H](C)CN([C@@H](C)CO)C(=O)c2cc(NC(=O)c3ccccc3)ccc2O1,inactive
20,COc1ccc(S(=O)(=O)Nc2ccc3c(c2)C(=O)N([C@H](C)CO)C[C@@H](C)[C@@H](CN(C)Cc2ccc(Cl)c(Cl)c2)O3)cc1,inactive

row,SMILES,cytotoxicity call
1,O=C(C[C@H]1CC[C@@H](NC(=O)c2cccnc2)[C@@H](CO)O1)NCCN1CCCCC1,inactive
2,C[C@H]1CN([C@@H](C)CO)C(=O)Cc2cc(NC(=O)Nc3ccc(C(F)(F)F)cc3)ccc2O[C@@H]1CN(C)C(=O)Nc1ccccc1,inactive
3,C[C@H](CO)N1C[C@H](C)[C@@H](CN(C)Cc2ccc(-c3ccccc3)cc2)Oc2ccc(NS(=O)(=O)c3cccs3)cc2CC1=O,inactive
4,O=S(=O)(NCC[C@@H]1CC[C@H](NS(=O)(=O)c2cccc(Cl)c2)[C@@H](CO)O1)c1cccc(F)c1,inactive
5,COc1ccc(S(=O)(=O)Nc2ccc3c(c2)CC(=O)N([C@@H](C)CO)C[C@H](C)[C@@H](CN(C)Cc2ccc(Oc4ccccc4)cc2)O3)cc1,active
6,O=C(C[C@@H]1CC=CC[C@H](NC(=O)OCC2c3ccccc3-c3ccccc32)C(=O)O[C@H](c2ccccc2)CNC1=O)N[C@H](CO)Cc1ccccc1,active
7,C[C@H](CO)N1C[C@H](C)[C@@H](CN(C)S(=O)(=O)c2cccs2)Oc2c(NS(=O)(=O)c3cn(C)cn3)cccc2C1=O,inactive
8,COc1ccccc1C#Cc1ccc2c(c1)O[C@H](CN(C)Cc1cccnc1)[C@@H](C)CN([C@@H](C)CO)S2(=O)=O,active
9,C[C@H](CO)N1C[C@H](C)[C@H](CN(C)Cc2ccc(C(F)(F)F)cc2)OCCCC[C@H](C)Oc2ccc(NC(=O)Nc3ccc(F)cc3)cc2C1=O,inactive
10,CC(C)CC#Cc1ccc2c(c1)O[C@@H](CN(C)S(=O)(=O)c1ccc(F)cc1)[C@@H](C)CN([C@@H](C)CO)S2(=O)=O,inactive
11,C[C@H](CO)N1C[C@H](C)[C@@H](CN(C)Cc2ccc(Cl)c(Cl)c2)Oc2ccc(NC(=O)Cc3cn(C)c4ccccc34)cc2CC1=O,inactive
12,Cc1ccc(S(=O)(=O)Nc2ccc3c(c2)C(=O)N([C@H](C)CO)C[C@H](C)[C@H](CN(C)CC2CCCCC2)OCCCC[C@H](C)O3)cc1,active
13,Cc1noc(C)c1NC(=O)Nc1ccc2c(c1)C(=O)N([C@@H](C)CO)C[C@@H](C)[C@H](CN(C)C(=O)Nc1cccc3ccccc13)OCCCC[C@H](C)O2,inactive
14,COc1ccccc1-c1ccc2c(c1)O[C@@H](CN(C)CC1CCOCC1)[C@@H](C)CN([C@@H](C)CO)S2(=O)=O,inactive
15,O=C(C[C@H]1CC[C@@H](NS(=O)(=O)c2ccccc2)[C@H](CO)O1)NCc1ccncn1,inactive
16,CC(C)CC#Cc1ccc2c(c1)O[C@H](CN(C)C(=O)c1ccncc1)[C@@H](C)CN([C@H](C)CO)S2(=O)=O,inactive
17,C[C@H](CO)N1C[C@H](C)[C@@H](CN(C)C(=O)Nc2ccc(C(F)(F)F)cc2)Oc2ccc(NC(=O)Cc3ccccc3)cc2CC1=O,inactive
18,C[C@@H]1CN([C@H](C)CO)S(=O)(=O)c2ccc(C3=CCCC3)cc2O[C@H]1CN(C)S(=O)(=O)c1ccc(F)cc1,inactive
19,COc1c(C)cnc2c1c(=O)n(CC(N)=O)c(=O)n2C,inactive
20,C[C@@H]1CN([C@@H](C)CO)C(=O)c2cccc(NC(=O)Nc3ccc(C(F)(F)F)cc3)c2O[C@H]1CN(C)C(=O)Nc1ccc2c(c1)OCO2,inactive

row,SMILES,cytotoxicity call
1,CC(C)(C)[S@](=O)N1Cc2cc(C(=O)N[C@H]3CCN(Cc4ccccc4)C3)nc(-c3cccc(-c4cccnc4)c3)c2[C@@H]1CCO,inactive
2,Cc1ccc(S(=O)(=O)N(C)C[C@H]2Oc3c(NC(=O)Nc4ccc(C(F)(F)F)cc4)cccc3C(=O)N([C@@H](C)CO)C[C@@H]2C)cc1,inactive
3,C[C@H](CO)N1C[C@H](C)[C@@H](CN(C)Cc2ccc(C(=O)O)cc2)Oc2ccc(NC(=O)Nc3ccc(C(F)(F)F)cc3)cc2CC1=O,inactive
4,CCC(=O)Oc1ccc2c(c1)CCC1C2CCC2(C)C1CC(OC(=O)CC)C2OC(=O)CC (centres undefined),inactive
5,Cc1noc(C)c1NC(=O)Nc1ccc2c(c1)C(=O)N([C@H](C)CO)C[C@H](C)[C@H](CN(C)Cc1ccc3c(c1)OCO3)OCCCC[C@H](C)O2,inactive
6,COc1ccc(C#Cc2ccc3c(c2)O[C@@H](CN(C)C(C)=O)[C@@H](C)CN([C@H](C)CO)S3(=O)=O)cc1,inactive
7,CCC(=O)OCN1C(=O)C=CC1=O,inactive
8,CC1(C)C(=O)C=CC2(C)C1C=CC1(C)C2CCC2(C)C(c3ccoc3)OC(=O)C3OC312 (centres undefined),active
9,C[C@@H]1CN([C@@H](C)CO)C(=O)c2cc(NC(=O)Nc3cccc4ccccc34)ccc2O[C@@H](C)CCCCO[C@H]1CN(C)C,inactive
10,C[C@@H]1CN([C@@H](C)CO)C(=O)Cc2cc(NS(C)(=O)=O)ccc2O[C@@H]1CN(C)Cc1ccc(C(F)(F)F)cc1,inactive
11,C[C@H](CO)N1C[C@H](C)[C@H](CN(C)Cc2ccc(-c3ccccc3)cc2)Oc2ccc(NS(=O)(=O)c3ccccc3)cc2C1=O,inactive
12,CC(C)NC(=O)Nc1ccc2c(c1)CC(=O)N([C@H](C)CO)C[C@@H](C)[C@@H](CN(C)Cc1ccc(Oc3ccccc3)cc1)O2,active
13,COc1ccc(NC(=O)N(C)C[C@H]2OCCCC[C@@H](C)Oc3ccc(NC(=O)NC(C)C)cc3C(=O)N([C@H](C)CO)C[C@@H]2C)cc1,inactive
14,O=C(CN1CCOCC1)NCC[C@@H]1CC[C@H](NC(=O)c2ccc3c(c2)OCO3)[C@@H](CO)O1,inactive
15,COc1ccc2c3c([nH]c2c1)[C@@H](CO)N(Cc1ccc(cc1)Cl)C[C@]13CCN(CCc2ccccc2)CC1,active
16,C[C@@H]1CCCCO[C@@H](CN(C)C(=O)Nc2cccc3ccccc23)[C@H](C)CN([C@@H](C)CO)C(=O)c2cc(NS(=O)(=O)c3cn(C)cn3)ccc2O1,inactive
17,COc1ccc(C[C@H](N)C(=O)N[C@H]2[C@@H](O)[C@H](n3cnc4c(N(C)C)ncnc43)O[C@@H]2CO)cc1,active
18,CCCc1nc2c(C)cc(-c3nc4ccccc4n3C)cc2n1Cc1ccc(-c2ccccc2C(=O)O)cc1,inactive
19,C[C@@H]1CN([C@@H](C)CO)C(=O)Cc2cc(NC(=O)Nc3cccc4ccccc34)ccc2O[C@@H]1CN(C)S(=O)(=O)c1cccs1,inactive
